TDP1 cell CPT: growth inhibition of DT40 Tdp1-/-;hTDP1 cells with camptothecin (screen for TDP1 inhibitors); chicken DT40 Tdp1-/-;hTDP1 cells + 20 nM CPT, ATP luminescence, 48 h; Potency, µM (titrated, usually from 46.2 µM), for inactives: at the highest dose activity change, negative = growth inhibition, actives largely listed as inhibitors; hit rate 12% among 420,000; note: potency is the fitted concentration of half-maximal effect; nearly all actives have a fitted effect of over 55% in size
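Chicken DT40 Tdp1-/- cells stably complemented with human TDP1 were seeded at 400 cells/well in medium containing 20 nM camptothecin, exposed to pin-transferred compounds, and grown at 37 °C for at least 48 hr. Viability was read as ATP luminescence.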
RORg inh: ROR gamma (mouse) transcription inhibition | P51450 | Drosophila S2 Gal4-RORgamma UAS-luciferase reporter, 20 h | Potency, µM (doses to about 53.6 µM), for the others: at the top dose activity change, negative = inhibition, hits mostly inhibitors | hit rate 5.4% among 310,000 | AID 2551; note: potency is the fitted concentration of half-maximal effect; nearly all actives have a fitted effect of over 60% in size
Target sequence (P51450 whole entry, looked up, the tested form may be a part): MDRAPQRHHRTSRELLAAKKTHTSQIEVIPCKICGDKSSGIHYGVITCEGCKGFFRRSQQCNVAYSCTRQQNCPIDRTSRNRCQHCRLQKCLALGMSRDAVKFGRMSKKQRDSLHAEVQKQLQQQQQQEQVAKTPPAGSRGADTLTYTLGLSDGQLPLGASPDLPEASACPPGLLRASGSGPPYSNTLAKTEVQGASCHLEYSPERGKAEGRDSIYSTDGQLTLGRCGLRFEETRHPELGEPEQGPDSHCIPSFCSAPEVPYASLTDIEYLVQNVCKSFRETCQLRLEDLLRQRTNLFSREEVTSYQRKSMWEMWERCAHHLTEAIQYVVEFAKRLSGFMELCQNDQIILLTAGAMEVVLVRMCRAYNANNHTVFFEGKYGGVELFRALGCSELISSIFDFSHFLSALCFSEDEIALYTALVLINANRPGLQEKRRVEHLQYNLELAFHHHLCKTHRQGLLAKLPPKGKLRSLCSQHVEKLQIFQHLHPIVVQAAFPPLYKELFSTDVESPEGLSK
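Drosophila Schneider cells stably carrying a metallothionein-driven Gal4 DBD–ROR gamma fusion and a UAS-Photinus luciferase reporter were exposed to compound for 1 hr, then induced with copper sulfate (700 uM final) for 20 hr at ambient temperature before luminescence reading.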
DT40 TDP1 no CPT: qHTS for Inhibitors of human tyrosyl-DNA phosphodiesterase 1 (TDP1): qHTS in cells in absence of CPT | AID 686978, 2013 | hit rate 15% among 420,000 | Potency, µM (doses to about 46.2 µM), without a hit: top-dose activity change, negative = growth inhibition, usual class: inhibitors | DT40 Tdp1-/- hTDP1 cells, no CPT, ATP luminescence, 48 h; note: potency is the fitted concentration of half-maximal effect; nearly all actives have a fitted effect of over 55% in size
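Chicken DT40 Tdp1-/- cells complemented with human TDP1, screened without camptothecin (DMSO vehicle only), 400 cells/well. Compounds pin-transferred, cells incubated at 37 °C for at least 48 hr. Growth read as ATP-dependent luminescence (CellTiter-Glo, 30 min at RT).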
IL-1B inflam inh: inhibitors of inflammasome signaling (IL-1 beta secretion); THP-1 LPS/ATP IL-1B secretion, AlphaLISA, 16 h; stronger effect = lower value; activity change, % at 57.5 µM; hit rate 4.7% among 360,000; in the data active = activity change below about -50%; inconclusive = mostly about -30% to -49%
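THP-1 cells pretreated 1 hr with compounds (up to 57.5 uM final), then stimulated with LPS (250 ng/mL final) plus ATP (1.25 mM final); secreted IL-1B measured by AlphaLISA after 16 hr, decreased signal indicating inhibition.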
LDHA inh: inhibitors of human lactate dehydrogenase A; P00338; purified LDHA, NADH/diaphorase-resazurin fluorescence; stronger effect = lower value; activity change, % (values are at about 110 or 230 µM); hit rate 0.15% among 480,000; AID 1347041; in the data active = activity change below about -30%; inconclusive = mostly about -25% to -30%;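 note: plate controls were DMSO wells for no effect and wells without enzyme for full effect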
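Human LDH5 (2 nM) was incubated with 0.06 mM NADH and 0.2 mM pyruvate for 5 min at room temperature in Tris pH 7.4. Remaining NADH was coupled through diaphorase/resazurin, and resorufin fluorescence was read at 0 and 20 min.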
Gal4-VP16 FLuc: inhibits Gal4-VP16 luciferase reporter, ROR gamma counter-screen | Drosophila S2 Gal4-VP16 UAS-luciferase, luminescence, 20 h | Potency, µM (highest dose often 53.6 µM), for inactives: at the top dose activity, negative = inhibition, hits mostly inhibitors | hit rate 3.5% among 310,000 | AID 2546;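 note: Gal4-VP16 expression switched on by copper sulfate through the metallothionein promoter; potency is the fitted concentration of half-maximal effect; nearly all actives have a fitted effect of over 50% in size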
Numbers without * were called inactive; ? = inconclusive; / = not tested or not shown; ! = a repeat was not active; [ ] = dose if it differs, or a comment. Compounds with a hit are over-represented: about 18% of the library has one in this group of screens. Unless noted, calls come from the whole dose curve; as a rule, active = well fitted curve in the direction sought with a large enough effect; inconclusive = small, poorly fitted or top-dose-only effect, or another doubt; inactive = no such curve, though single readings can be large; an effect the other way counts as inactive or inconclusive. Unless noted, % is set by controls: 0 for no effect and ±100 for the full control effect.

SMILES	TDP1 cell CPT	RORg inh	DT40 TDP1 no CPT	IL-1B inflam inh	LDHA inh	Gal4-VP16 FLuc
CC(=O)c1cccc(NC(=S)NC(=O)c2ccc(C)cc2)c1	?	10µM*	18.4µM*	-6.5	-2.6	12.6µM*
CC1=C/C(=N\NC(=O)c2cccs2)CC(C)(C)C1	?	6.31µM*	-24.7%	27.5	0.6	11.2µM*
CN(CC(=O)NC(=O)NC1CCCC1)CC(=O)Nc1ccc(Cl)c(C(F)(F)F)c1	/	/	/	/	-0.3	/
O=C(COC(=O)c1c[nH]c2ccccc12)NC(=O)NC1CCCC1	/	/	/	/	0.3	/
COC(=O)c1ccc(OCC2c3cc(OC)c(OC)cc3CCN2C(=O)c2cccc(C)c2)cc1 (stereo unspecified)	20.6µM*	/	16.4µM*	/	-4.2	/
CN(Cc1ccccc1)C(=O)C1CCN(Cc2cc3ccccc3n2Cc2ccccc2)CC1	?	/	?	/	1.8	/
O=[N+]([O-])c1cc2c(cc1/C=N\NS(=O)(=O)c1ccccc1)OCO2	9.2µM*	?	?	-12.0	-3.6	-7.1%[0.365 µM]
CSc1cccc(NC(=O)C2CCCN(S(=O)(=O)c3ccc4c(c3)CCCN4C(C)=O)C2)c1 (stereo unspecified)	18.4µM*	/	20.6µM*	/	-3.9	/
CC1(C)Cc2c(sc3c2c(=O)n(CCCO)c(=O)n3Cc2ccccc2)CO1	/	/	/	/	3.3	/
CCN(CC)S(=O)(=O)c1cccc(NC(=O)CN(C)Cc2cccc(OC)c2)c1	?	1.6%	23.1µM*	29.1	-20.3	-7.7%
O=C1/C(=C/c2ccco2)N=C(N2CCCCC2)N1c1ccccc1	20.6µM*	-16.6%	18.4µM*	-8.4	3.9	0.5%
COCCNC(=O)CCCn1c(SCc2ccccc2Cl)nc2c(sc3ccccc32)c1=O	?	/	9.2µM*	/	-1.0	/
COCCN(Cc1cc2cc(C)ccc2n2nnnc12)C(=S)Nc1ccc(OC)cc1	?	/	?	9.5	-3.7	/
N#Cc1cc2c(OCC(O)CN3CCN(C(c4ccccc4)c4ccccc4)CC3)cccc2[nH]1 (stereo unspecified)	8.9µM*	/	5.62µM*	/	/	/
Cc1ccc(-c2nnc(N3CCOCC3)c3ccccc23)cc1S(=O)(=O)NCC1CCCO1 (stereo unspecified)	?	-0.5%	25.9µM*	?	-1.1	?
COc1ccc(CNc2nc(NCc3ccc(OC)c(OC)c3)n(C(=O)c3cccs3)n2)cc1OC	16.4µM*	?	14.6µM*	?	1.9	4.7%
Cc1ccccc1OCCSc1nc2ccc(NC(=O)c3cccs3)cc2s1	23.1µM*	/	18.4µM*	/	3.3	/
NC(=O)C1(N2CCCCC2)CCN(CC(=O)Nc2cc(Cl)ccc2Cl)CC1	-21.3%	0.8%	-21.7%	-9.9	-3.8	2.2%
Cc1c(Cl)cccc1-c1ccc(/C=C(\C#N)c2nc3ccccc3[nH]2)o1	10.3µM*	/	4.11µM*	/	11.9	/
CCCCCCCCCC(=O)N[C@H](CN1CCOCC1)[C@H](O)c1ccccc1	?	-13.4%	23.1µM*!	-12.9	-0.2	?
Cc1cccc(Cc2c(C)nc3nc(SCc4cccc(F)c4)nn3c2C)c1	20.6µM*	/	?	/	-3.9	/
CN1c2ccc(Cl)cc2C(=O)NC1c1ccc([N+](=O)[O-])s1 (stereo unspecified)	20.6µM*	-5.2%	23.1µM*	-6.5	-3.5	?
COCCn1c(=O)[nH]c2cc(C(=O)Nc3ccc(OC)cc3)ccc2c1=O	-19.5%	/	-15.7%	/	-10.0	/
CCOc1c(Cl)cc(CNc2ccc3[nH]c(=O)[nH]c3c2)cc1OC	23.1µM*	/	?	/	5.1	/
C/C(CCc1ccc2c(c1)OCO2)=N\NC(=O)c1ccc(C)cc1C	0.7%	0.6%	2.91µM*	-9.6	-0.4	-2.5%
SMILES	TDP1 cell CPT	RORg inh	DT40 TDP1 no CPT	IL-1B inflam inh	LDHA inh	Gal4-VP16 FLuc
COc1cc(OC)cc(C(=O)NC(=S)NNC(=O)[C@H]2C[C@@H]2c2ccccc2)c1	?	14.1µM*	18.4µM*	43.2	-18.3	?
O=C(C(=O)N1CCC(Cc2ccccc2)CC1)c1ccccc1	?	/	16.4µM*	11.2	2.9	/
O=C(NCC1CCCCC1)c1ccc(F)c(S(=O)(=O)N2CCOCC2)c1	-27.4%	/	?	7.2	-3.8	/
CC(C)C[C@@H](CN1CCC[C@@H]1CN1C(=S)NC[C@@H]1Cc1ccc(O)cc1)N1C[C@H](Cc2ccc(O)cc2)N(CCc2ccccc2)C1=S	?	/	20.6µM*	-58.9*	-10.5	/
Cc1ccc(S(=O)(=O)N2CCC(n3c(C)nc4cccnc43)CC2)c(C)c1	6.51µM*	/	7.31µM*	/	-2.5	/
O=C(Nc1ccccc1SC1CCCC1)C1CCCC1	/	/	/	/	1.5	/
CSc1cccc(NC(=O)CSc2n[nH]c(-c3ccccc3Cl)n2)c1	/	/	/	/	6.6	/
CCCCN(C)S(=O)(=O)NCc1ccnc(N2CCN(c3ccc(F)cc3)CC2)c1	/	/	/	/	-18.1	/
COc1ccc(NS(=O)(=O)c2ccc(NC(=S)NC(=O)C(C)C)cc2)cc1	18.4µM*	-0.6%	16.4µM*	0.0	-3.0	-3.3%
COc1ccc(NS(=O)(=O)c2ccc3c(c2)CCN3C(=O)C2CC2)cc1OC	8.2µM*	/	5.17µM*	/	-15.8	/
O=C(Nc1ncccn1)c1cc(-c2cccc(Br)c2)nc2ccccc12	?	13.5%	?	?	-4.2	-4.6%
Cc1ccc(C(=O)NCC(C)C)c(C)c1	/	/	/	/	-1.0	/
Cc1ccc(CNC(=O)c2ccc(Nc3cc(-c4ccc(F)cc4)ncn3)cc2)o1	/	/	/	/	-8.0	/
CC(C)(C)n1ncc2c1NC(=O)CC21C(=O)Nc2cccc(Cl)c21 (stereo unspecified)	/	/	/	/	1.2	/
Cc1ccccc1NC(=O)COC(=O)COc1ccccc1	/	/	/	/	0.5	/
O=C(CCc1nc2ccccc2c(=O)[nH]1)Nc1nnc(SCc2ccccc2F)s1	13µM*	/	16.4µM*	27.1	-7.1	/
Cc1ccccc1C(=O)c1c[nH]c(C(=O)N2CCN(c3ccccc3F)CC2)c1	18.4µM*	34.9%	14.6µM*	-66.2*	-0.4	-14.7%
Cc1ccc(C(=O)N2CCC(C(=O)N3CCCCCC3)CC2)cc1S(=O)(=O)N1CCCCC1	/	/	/	/	-2.1	/
O=C(c1ccccc1)n1c(=S)nc2ccccn21	?	?	?	19.5	-1.8	?
O=[N+]([O-])c1ccc(Nc2ccccc2)c2nonc12	?	23.1%	?	21.8	-4.4	-8.7%
C=CCNC(=O)CN1CCN(c2nc(-c3ccccc3)c3ccccc3n2)CC1	/	/	/	/	-5.7	/
Cc1ccc(C2NC(=O)c3ccccc3N2)c(C)c1 (stereo unspecified)	2.06µM*	/	2.91µM*	15.0	-6.9	/
COC(=O)N1CCC[C@@]2(CCN(C(=O)Nc3cccc(C#N)c3)C2)C1	?	-37.0%	0.0461µM*	/	/	-3.3%
Cc1ccc(-c2cn(-c3ccccc3)c(SCC(=O)NC3CCS(=O)(=O)C3)n2)cc1C (stereo unspecified)	?	12.6µM*	?	6.0	-0.2	?
CC(SC1=Nc2ccccc2CS1)C(=O)NC1CCCC1 (stereo unspecified)	/	/	/	/	4.7	/

Source: PubChem (National Center for Advancing Translational Sciences (NCATS))
